Measured values reported in paper PMC7826789 (International Journal of Molecular Sciences, 2021).

tested on: ANKK1; settings: Compound Concentration (nM):1000
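Note: KINOMEscan scanMAX binding as percent activity remaining versus control; lower means stronger binding.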

First: Cl.O=C(Nc1ccc(Oc2ccc3[nH]c(NC(=O)c4ccco4)nc3c2)cc1)Nc1cc(C(F)(F)F)ccc1F [GW683134A]
Second: Cl.O=C(Nc1ccc(Oc2ccc3[nH]c(NC(=O)c4ccccc4)nc3c2)cc1)Nc1cc(C(F)(F)F)ccc1F [GW709042A]
The “Percent Control” value of the first is higher: 100% for the first, 95% for the second.

`O=C(Nc1n[nH]c2nc(-c3ccc(O)cc3)c(Br)cc12)C1CC1` [SB-725317] and `CC1=C(C(=O)Nc2ccc3[nH]ncc3c2)C(c2ccc(Cl)c(Cl)c2)CC(=O)N1` (centres unmarked) [GSK299115A] are the same in “Percent Control” value: 100% for the first, 100% for the second.

Going from `COc1cc2ncnc(Nc3ccc4c(cnn4Cc4ccccc4)c3)c2cc1OC.Cl` [GW282449A] to `CN(C)c1cc2c(Nc3ccc4c(cnn4Cc4ccccc4)c3)ncnc2cn1` [GW282974X], the “Percent Control” value rises from 88% to 100%.

First: CN(C)CCNC(=O)Nc1ccc(N(C)c2ccnc(Nc3ccc(CS(C)(=O)=O)cc3)n2)cc1.Cl [GW830900A]
Second: CN1CCN(C(=O)c2ccc(NC(=O)Nc3ccc(N(C)c4ccnc(Nc5ccc(CS(C)(=O)=O)cc5)n4)cc3)cc2)CC1.Cl [GW830263A]
The “Percent Control” value of the first is higher: 88% for the first, 28% for the second.

First: COc1ccc(COc2ccc(Cc3cnc(N)nc3N)cc2OC)cc1 [GW632580X]
Second: CCS(=O)(=O)c1ccc(OC)c(Nc2ncc(-c3cccc(F)c3)o2)c1 [GW621970X]
The “Percent Control” value of the first is lower: 81% for the first, 100% for the second.

Going from `COc1cc(/C=N/Nc2ncnc3[nH]ncc23)ccc1O` [GW578748X] to `COc1cc(C=NNc2ncnc3c2cnn3-c2ccccc2)ccc1O` [GW513184X], the “Percent Control” value rises from 21% to 48%.

Going from `C/C(Nc1ccc(S(N)(=O)=O)cc1)=C1/C(=O)Nc2ccccc21` [GW335962X] to `NS(=O)(=O)c1ccc(N/N=C2\C(=O)Nc3ccc(Cl)cc32)cc1` [GW280670X], the “Percent Control” value rises from 50% to 97%.

First: CC1=C(C(=O)Nc2ccc3[nH]ncc3c2)C(c2ccc3ccccc3c2)CC(=O)N1 (centres unmarked) [GSK270822A]
Second: NS(=O)(=O)c1ccc(N/N=C2\C(=O)Nc3ccc(C(=O)NCc4ccncc4)cc32)cc1 [GW300657X]
The “Percent Control” value of the first is higher: 100% for the first, 27% for the second.

`COc1ccc2cc(-c3c(-c4ccncc4)nc(-c4ccc(S(C)(=O)=O)cc4C)n3C)ccc2c1` [SB-633825] and `COc1cccc(-c2c[nH]c3c(N/N=C/c4ccncc4)ncnc23)c1` [GW814408X] are the same in “Percent Control” value: 100% for the first, 100% for the second.

Going from `COc1ccccc1-c1cc(/C=C2\C(=O)Nc3ncc(Br)cc32)cc(Br)c1O` [GW442130X] to `COc1ccc2[nH]c3c4[nH]c5ccc(OC)cc5c4c4c(c3c2c1)C(=O)NC4=O` [GW296115X], the “Percent Control” value falls from 100% to 71%.

Compared with `Cl.O=C(O[C@H]1CN[C@H](C#Cc2cc3ncnc(Nc4ccc5c(cnn5Cc5ccccc5)c4)c3s2)C1)N1CCOCC1` [GSK200398A], `Cl.c1ccc(Cc2nc3ccc(Nc4ncnc5ccccc45)cc3[nH]2)cc1` [GR269666A] is lower in “Percent Control” value: 100% for the first, 94% for the second.

Compared with `Cl.O=S1CCN(Cc2ccc(-c3ccc4ncnc(Nc5ccc(OCc6ccccc6)c(F)c5)c4c3)o2)CC1` [GW576924A], `CCc1ccc(Oc2nccc(-c3c(-c4ccc(F)cc4)ncn3C3CCNCC3)n2)cc1` [SB-242719] is lower in “Percent Control” value: 88% for the first, 83% for the second.

Compared with `CCn1c(-c2nonc2N)nc2c(C#CC(C)(C)O)nc(OCCNC)cc21.Cl` [GSK949675], `COc1cc(C)c(N(C)C(=O)CN(C)C)cc1Nc1nc(Nc2cccc(F)c2C(N)=O)c2cc[nH]c2n1` [GSK2219385] is lower in “Percent Control” value: 100% for the first, 94% for the second.

Going from `C[C@@H](Oc1cc(-n2cnc3ccc(OC4CCN(C)CC4)cc32)sc1C(N)=O)c1ccccc1Cl` [GSK579289A] to `COc1cc(N2CCN(C(C)C)CC2)ccc1Nc1nc(Nc2ccc(F)cc2C(=O)NC[C@@H](O)CO)c2cc[nH]c2n1` [GSK1392956A], the “Percent Control” value rises from 63% to 92%.

Compared with `NS(=O)(=O)c1ccc(N/N=C2\C(=O)Nc3ccc(-c4cnco4)cc32)cc1` [GW276655], `CC(C)COC(=O)c1ccc2c(c1)/C(=C/Nc1ccc(S(N)(=O)=O)cc1)C(=O)N2` [GW416981X] is lower in “Percent Control” value: 65% for the first, 44% for the second.

`Cc1cc(O)cc(C)c1/C=C/c1cncc(C(N)=O)c1` [GW435821X] and `COC(=O)Nc1nc2ccc(Oc3ccc(NC(=O)Nc4cc(C(F)(F)F)ccc4F)cc3)cc2s1.Cl` [GW693917A] are the same in “Percent Control” value: 85% for the first, 85% for the second.
